Calb FLC: C. albicans growth inhibition with fluconazole, primary screen, CaCi-2 strain, Alamar Blue fluorescence | growth inhibition, % (test concentration not listed) | 300,000 tested, 0.57% active | AID 1979, 2009 | C. albicans CaCi-2 (fluconazole-resistant clinical isolate) + fluconazole, 48 h;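 active = growth inhibition above about 58% in most replicates, limit read from the data, passing the limit was not always enough; inconclusive = exactly half the replicates above a set limit; inactive = most replicates below a set limit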;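 also: all wells also contain fluconazole at 8 µg/ml as a sub-toxic cotreatment; 0% = median of DMSO wells and 100% = median of geldanamycin control wells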
tim23-1 inh: growth inhibitors of tim23-1 mutant yeast, primary screen, luminescence, uHTS | S. cerevisiae tim23-1 growth, BacTiter-Glo luminescence, 24 h | inhibition, % at 20 µM | 330,000 tested, 1.3% active | AID 463212, 2010;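 active = growth inhibition of the mutant yeast at or above 50%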;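 also: temperature-sensitive mutant grown at 25 °C; plate controls were DMSO-treated mutant yeast for no effect and medium wells lacking yeast for full effect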
SKKanGAS inh: S. pyogenes SKKanGAS growth inhibitors in kanamycin, primary screen, streptokinase expression inhibitor project, SKKanGAS strain, BacTiter-Glo luminescence; 6 h; inhibition, % at 7.5 µM; 300,000 tested, 1.3% active; AID 1662, 2009;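 active = mean replicate score, as percent of positive control median, at least 50; inconclusive = mean below 50 but one replicate at or above 50; inactive = mean and every replicate below 50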;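 also: strain carries kanamycin resistance gene driven by streptokinase promoter and grows in 40 µg/ml kanamycin; loss of luminescence reflects streptokinase promoter inhibition or plain growth inhibition; 0% = median of DMSO wells and 100% = positive control at its reference dose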
TIM10 inh: growth inhibitors of isogenic TIM10 control yeast, primary screen, counter-screen for tim10-1 yeast inhibitor project, luminescence, uHTS; S. cerevisiae TIM10 strain growth, BacTiter-Glo luminescence, 24 h; 330,000 tested, 1.4% active; inhibition, % at 10 µM;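 active = inhibition of 40% or more at the single tested concentration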;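 also: wild-type TIM10 isogenic control strain grown at permissive 25 °C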
tim10-1 inh: growth inhibitors of tim10-1 mutant yeast, primary screen, luminescence, uHTS. inhibition, % at 20 µM. AID 463190, 2010. 330,000 tested, 2.2% active. S. cerevisiae tim10-1 ts strain growth, BacTiter-Glo, 24 h;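 active = inhibition of at least 40%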;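 also: mutant grown at 25 °C; 0% = DMSO wells with yeast and 100% = wells holding no yeast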
PfHsp90 set2: growth inhibition of PfHsp90-expressing yeast, primary screen, antimalarial PfHsp90 inhibitor project, S. cerevisiae, BacTiter-Glo luminescence, single point, set 2; 310,000 tested, 0.32% active; inhibition, % at 9.4 µM; BacTiter-Glo ATP, 48 h; yeast lacking PDR1 and PDR3 efflux regulators;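 active = every replicate shows inhibition above about 80%, whatever the replicate mean, limit read from the data; inconclusive = mean inhibition reaches the set limit but some replicate falls short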;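 also: 0% = DMSO neutral controls and 100% = 20 µM radicicol positive controls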
tim10-1 confirm: growth inhibitors of tim10-1 mutant yeast, confirmation, single concentration, luminescence, S. cerevisiae | shares compounds with tim10-1 inh | S. cerevisiae tim10-1 ts strain growth, BacTiter-Glo, 24 h | inhibition, % at 20 µM | 7,400 tested, 56% active | AID 463213, 2010;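 active = inhibition of yeast growth at or above a set limit in either of two repeat tests at 20 µM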;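 also: tim10-1 mutant grown at permissive 25 °C to find synthetic lethal compounds; 0% = DMSO yeast wells and 100% = medium wells without yeast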
* = called active by the depositor; ? = inconclusive; nt = not tested or not shown. Compounds with a hit are over-represented: about 4.7% of the library has one in this group of screens.

SMILES | Calb FLC | tim23-1 inh | SKKanGAS inh | TIM10 inh | tim10-1 inh | PfHsp90 set2 | tim10-1 confirm
O=C(CCC1CCCCC1)Nc1nncs1 | 6 | 25 | -1 | 18 | 14 | 9 | nt
CCOC(=O)c1ccc(N=Cc2cnc(N)nc2N)cc1 | nt | nt | nt | nt | nt | -19 | nt
CC(C)C(c1nnnn1C1CCCC1)N1CCCc2ccccc21 (stereo not given) | 47 | 39 | 1 | 25 | 41* | nt | 37*
O=[N+]([O-])c1c(NCCCO)cc(Sc2nc3ccccc3s2)c2nonc12 | 39 | 30 | 78* | 11 | 85* | nt | 85*
CS(=O)(=O)c1ccc2nc(NC(=O)c3cc4ccccc4o3)sc2c1 | ? | 3 | 31 | 17 | -1 | 5 | nt
FC(F)(F)c1cnc(Sc2nc3nccc(-c4ccc(Cl)cc4)n3n2)c(Cl)c1 | -23 | 36 | -8 | 37 | 41* | -7 | 3
Cc1ccc(C(=O)N2CCC3(CC2)Oc2ccc(F)cc2C(=O)C32CC(c3cccnc3)=NO2)s1 (stereo not given) | 36 | -2 | 2 | -8 | 42* | -14 | 25
CCCCCOC(=O)Cc1c(O)c2ccccc2[nH]c1=O | -4 | 8 | 1 | 12 | 17 | -29 | nt
CN(NS(=O)(=O)c1ccc(Cl)cc1)c1ncc(C(F)(F)F)cc1Cl | 5 | 27 | -1 | 14 | 42* | -9 | 26
CC1(c2ccc(OC(F)F)cc2)NC(=O)N(/N=C/c2c(O)ccc3ccccc23)C1=O (stereo not given) | 12 | 47 | -2 | 22 | 42* | 8 | 27
O=C(CCn1c(=O)sc2ccccc21)NC1CCCCC1 | -2 | -9 | 0 | -7 | 7 | 6 | nt
COc1ccc(/C=C2/C(=O)N(Cc3ccccc3)N=C2C)cc1 | 8 | 29 | -9 | 12 | 20 | 18 | nt
Cc1ccc2nc(SCC(=O)N(CC(C)C)c3c(N)n(Cc4ccccc4)c(=O)[nH]c3=O)[nH]c2c1 | -4 | 11 | -1 | 10 | 5 | 9 | nt
CC(C)(C)C1CCc2nc(NC(=O)Cc3cn4ccsc4n3)sc2C1 (stereo not given) | 5 | 47 | 47 | 30 | 57* | -10 | 34*
CCc1n[nH]c(=S)n1/N=C/c1c(C)nn(-c2ccccc2)c1Cl | 33 | -9 | 21 | 25 | 35 | -6 | nt
CC1CCN(S(=O)(=O)c2ccc(C(=O)Nc3nnc(C4CC4)o3)cc2)CC1 | 0 | 38 | 17 | 20 | 41* | nt | 10
CC(C)C(=O)N1CCN(c2ccccc2NC(=O)c2ccc([N+](=O)[O-])o2)CC1 | -1 | 45 | 3 | 35 | 59* | 23 | 56*
O=C1c2ccc(Cl)cc2S(=O)(=O)c2cccc(C(=O)N3CCC(Cc4ccccc4)CC3)c21 | nt | 24 | nt | 9 | 1 | -10 | nt
CCCC1=C/C(=C/c2ccc(-c3ccccc3OC)o2)C(=O)O1 | -6 | 23 | -5 | 17 | 28 | -1 | nt
CCOc1ccc2cc(C#N)c(SCC(=O)N3CCOCC3)nc2c1 | 9 | 23 | -3 | 13 | 43* | nt | 27
O=C(NC(=S)Nc1ccccc1[N+](=O)[O-])c1cncc(Br)c1 | -8 | 45 | 8 | 17 | 40 | -32 | 14
CCCCNC(=S)N(C)/N=C/c1sc(N2CCCCC2)nc1-c1cccs1 | ? | 16 | -4 | 18 | 28 | nt | nt
COc1ccc(Cl)c2c1[nH]c1nc(SCc3ccccn3)nnc12 | 10 | 17 | 27 | 26 | 42* | -16 | 25
COc1ccc(NC(=O)N2CCCc3ccccc32)c(OC)c1 | 1 | 29 | 12 | 10 | 23 | 9 | nt

Compound activity (PubChem BioAssay)
